# The campaign covered roughly 69,000 compounds. About 8,600 (12%) showed an effect of 50% or more. The entries come from a sample that favours strong results as a whole.
# Test system: Plasmodium berghei
# Experiment: Screen against P. berghei liver stage (PbLuc), transformed with Luciferase, at 10uM
# Type: functional, HepG2
# Details: tested at 10 uM
row,SMILES,INHIBITION
1,Cn1ccc(N2CCCC(NC(=O)c3ccsc3)C2=O)n1 (configuration not stated),72.5%
2,Cc1cc(C)nc(CN(C)C(=O)c2ccccc2C2CCNC2)c1 (configuration not stated),47.2%
3,O=C(NC1CC1)N1CCc2ncnc(-c3ccncc3)c2CC1,-17%
4,O=C(c1cn(-c2ccccc2)nn1)N1CCCC(n2cccn2)C1 (configuration not stated),-67.3%
5,CN1CCCC(c2cccc(-c3cccc(C(F)(F)F)c3)n2)C1 (configuration not stated),45.2%
6,COCCN1CCc2cc(C(=O)NC(C)C)c(NCC3CC3)nc2CC1,70.8%
7,CN(Cc1cccc(OC(F)(F)F)c1)C(=O)c1cnsn1,68.6%
8,Cc1nc(C(F)(F)F)nc(N2CCC3(CC2)CC(C(=O)O)N(C)C3)c1C (configuration not stated),47.2%
9,CN(Cc1ccc(F)cc1)C(=O)CN1CCCC(Cn2cncn2)C1 (configuration not stated),11.6%
10,CN(Cc1ccco1)C(=O)CN1CCCCC1Cn1cncn1 (configuration not stated),7.67%
11,CC(C)Nc1nc2c(cc1C(=O)NCC1CC1)CCN(S(C)(=O)=O)CC2,-39.1%
12,COCCNc1c(-c2ccc(Cl)cc2)c(=O)c1=O,24.5%
13,Cc1ccc(C(=O)N2CC[C@H]3[C@H]2CCN3CC2CCOCC2)cn1,57.9%
14,Cc1ncc(CNC(=O)CCc2c(C)noc2C)c(C2CCCN2C)n1 (configuration not stated),4.08%
15,CCC(=O)N1CCCC1c1n[nH]cc1-c1ccccc1F (configuration not stated),-6.73%
16,CC(C)N1CCCC(CNC(=O)CN(C)S(=O)(=O)c2ccccc2)C1 (configuration not stated),-3.21%
17,Cc1ccc(C(=O)N2CCCC2c2nnc3n2CCCCC3)s1 (configuration not stated),13%
18,Cc1noc(C)c1C(=O)N1C[C@H]2CCC[C@@]2(COc2ccccn2)C1,34.7%
19,Cc1noc(C)c1C(=O)NCC(c1cccc(F)c1)N(C)C (configuration not stated),-20.19%
20,COc1ccc(C(=O)N2CC[C@@H]3[C@H](CC2)N(C)CCS3(=O)=O)cc1,-14.3%
21,Cc1cc(N2CCN(Cc3ccsc3)C(CCO)C2)nc(N)n1 (configuration not stated),50.5%
22,CN1CC2(CCN(S(=O)(=O)C3CC3)CC2)c2ccccc21,58.5%
23,COCCN1CCC2(C1)c1ccccc1S(=O)(=O)N2Cc1ccccc1 (configuration not stated),15.3%
24,CCc1nc2ccccc2c(=O)n1CC1(O)CCNCC1,28%

row,SMILES,INHIBITION
1,CCN(CC)C1CCN(C(=O)c2cc3cc(C)cc(C)c3nc2C)CC1,1.05%
2,O=C(c1ccc(-n2cccn2)nc1)N1CCCC(c2cnccn2)C1 (configuration not stated),-50.3%
3,Fc1cnc(N2CCCC3(CCN(Cc4ccco4)C3)C2)nc1 (configuration not stated),-3.88%
4,CCOC(=O)CC(c1ccc(OC)cc1)c1c(O)n[nH]c1C (configuration not stated),-14.9%
5,Cc1csc2c(N3CCC(NCCCC4CCOC4)CC3)ncnc12 (configuration not stated),55.8%
6,CCn1cc(NC(=O)NCc2ccc(CO)c(F)c2)cn1,-59.4%
7,CCN1CCN(C(=O)C2CC(=O)N(c3cnn(C(C)C)c3)C2)CC1 (configuration not stated),23.1%
8,C=C(C)CN1CCC(NC(=O)NCCc2ccc(N(C)C)cc2)CC1,55.4%
9,COCC1CC2(CCN(c3cccc(C)n3)CC2)CN1C(C)C (configuration not stated),29.4%
10,O=C(CCn1cc(Cl)cn1)N1CCC2(CC1)[C@H](O)C[C@@H]2OCCO,75.7%
11,CC(NC(=O)c1cccs1)C(=O)NCc1cccnc1N1CCCCC1 (configuration not stated),2.26%
12,CCN1CC(C(=O)NC(C)(C)C(=O)OC)CC1=O (configuration not stated),-10.3%
13,Cc1ccc(CN2CC[C@H]3C[C@H](C(=O)N(C)C)O[C@H]3C2)cc1,25.5%
14,Cc1ccccc1CN(C)CC(O)COCc1ccccc1Cl (configuration not stated),60%
15,O=C(CSCCN1CCOCC1)N1CCc2ccccc2C1,76%
16,CN1CCC(C)(CN(C)C(=O)c2ccc(CCC(C)(C)O)cc2)C1 (configuration not stated),1.71%
17,Cc1cnn(C2CN(CC(=O)NCC(C)C)C2)c1,16.9%
18,CC(=O)N(C)c1nc(Cn2nnnc2C(C)(C)C)cs1,24.2%
19,O=C(NCc1cccnc1)Nc1cc(C(F)(F)F)c[nH]c1=O,-5.77%
20,COCCN1CCCN(C(=O)NC(C)Cn2cccn2)CC1 (configuration not stated),42.6%
21,CC(C)=CCCC1(C)CCC(=O)N(CCc2csc(N)n2)C1 (configuration not stated),39.3%
22,CN(C)c1cc(C2CCCN(S(=O)(=O)c3cn[nH]c3)C2)ccn1 (configuration not stated),85.7%
23,CC(C)c1nnc2ccc(N3CCCC(C(=O)Nc4nccs4)C3)nn12 (configuration not stated),29%
24,COc1cc(NCc2c(C)noc2C)c(OC)cc1Cl,28.7%

row,SMILES,INHIBITION
1,Fc1ccc(-c2noc3c2CN(CC2CC2)CC3)cc1F,52.7%
2,O=C(c1cnns1)N1CCN(Cc2ccc(F)cc2Cl)CC1,-18.2%
3,O=C1CC(c2ccc3c(c2)OCO3)c2cn[nH]c2N1 (configuration not stated),6%
4,O=C(Nc1cccc(CN2CCOC2=O)c1)N1CCCCCC1,-4.12%
5,CCc1csc(C2CCCN(C(=O)c3cnc[nH]3)C2)n1 (configuration not stated),10%
6,CN1CCN(C(=O)c2cc(-c3cccs3)cs2)CC1,-11.4%
7,CN(C)S(=O)(=O)N1C[C@H]2CC[C@@H](C1)N(Cc1ccc3c(c1)OCCO3)C2,20.6%
8,Cc1ccc(-c2nc(CC(=O)NCC3CCCOC3)cs2)o1 (configuration not stated),44.3%
9,CCCS(=O)(=O)N1C[C@@H]2CN(Cc3cccs3)CCO[C@@H]2C1,-2.46%
10,COc1ccc(C)cc1S(=O)(=O)N[C@H]1CN(C(C)=O)C[C@@H]1C1CC1,35.4%
11,Cc1cnc(CN2CCN(c3ccnc(-c4ccccc4)n3)CC2)cn1,47.2%
12,COc1ccccc1/C=C/CNCC1CCc2nncn2C1 (configuration not stated),38%
13,Fc1cccc(N2CCOC3(CCCN(c4nncs4)C3)C2)c1 (configuration not stated),-22.5%
14,Cc1ccc2c(c1)N(C(=O)C1CCCOC1)CCC2 (configuration not stated),-27%
15,CC(=O)N(C)c1nc(CN2CCN(c3nccs3)CC2)cs1,38.3%
16,O=C(c1cscn1)N1CCc2ncc(Cn3cncn3)n2CC1,38.1%
17,CC/N=c1\nc(NCC)nc2n1C(O)(Nc1cc(C)ccc1C)CS2 (configuration not stated),-21.3%
18,O=S(=O)(Cc1ccccc1)CC(O)Cn1cccn1 (configuration not stated),34%
19,CC(C)OCCCNS(=O)(=O)c1ccc2c(c1)NC(=O)C(C)O2 (configuration not stated),-4.87%
20,Cc1nnc(SC2CCN(c3sccc3C#N)C2=O)s1 (configuration not stated),16.8%
21,CN(CC(F)(F)F)C(=O)COc1nc(Cc2ccc(F)cc2)no1,40.6%
22,CN1CC2(CCCN(Cc3ccc(Oc4ccccc4)cc3)C2)OC1=O (configuration not stated),55%
23,Cc1nc(O)cc([C@@H]2CN(S(=O)(=O)N(C)C)C[C@H]2c2ccccc2F)n1,-6.15%
24,Cc1cc(CSCc2csc(CS(C)(=O)=O)n2)no1,19.4%

# Reference: ChEMBL document CHEMBL4513216, “Probing the Open Global Health Chemical Diversity Library for Multistage-Active Starting Points for Next-Generation Antimalarials” (ACS Infect Dis, 2020)
